# Results as given in PubChem BioAssay AID2315 (National Center for Advancing Translational Sciences (NCATS), 2010).
# Out of some 290,000 compounds screened, about 27,000 (9.3%) were called active. This excerpt belongs to a sample that is enriched for actives. Unmarked numbers belong to inactive results. Cut-off read from the data, not from the text of the source: active = inhibition mostly above about 28% (no sharp cut-off); inactive = mostly below about 43%.
# Assay: A qHTS for Small Molecule Inhibitors of Shiga Toxin; note: 0% is about no effect
# Conditions: Vero cells, Shiga toxin protein synthesis inhibition reporter; at 38.7 µM, stronger effect = higher value
row,SMILES,inhibition
1,CC(C)=C(NC(=O)c1ccccc1)C(=O)N/N=C(\C)c1ccccc1O,-2.93%
2,O=C(CCc1ccc(S(=O)(=O)NC2CCCCC2)cc1)NCc1ccccc1,-10%
3,CC1CN(C(=O)CCC(=O)NCc2cccnc2)c2ccccc2O1 (stereo unspecified),-5.3%
4,Cc1cc(C)c2nc(SCCC#N)nc(C)c2c1,27.9%
5,O=C(/C=C/NCc1ccc(F)cc1)c1ccccc1,61.7% (active)
6,O=C1NC(c2ccccc2)Oc2ccccc21 (stereo unspecified),-5.27%
7,Cc1cccn2cc(-c3cccc(S(=O)(=O)N4CCCCC4)c3)nc12,15.3%
8,CCOc1ccc(N(C)Cc2cc(=O)oc3ccc(OC)cc23)cc1,-26.5%
9,CCOC(=O)c1c(NC(=S)NC)sc2c1CCCC2,-5.4%
10,O=C(NCc1ccccc1)C(c1ccco1)N(C(=O)c1csnn1)c1ccccc1F (stereo unspecified),-4.22%
11,COc1ccc(S(=O)(=O)NCCCCOc2ccc(Cl)cc2)cc1,-5.02%
12,COc1cccc(C(O)c2nc3ccccc3n2C)c1 (stereo unspecified),-5.57%
13,CCCc1cc(=O)n2[nH]c(C)c(-c3ccc(Cl)cc3)c2n1,-5.47%
14,O=C(CN1C(=O)NC2(CCCCC2)C1=O)NCCc1c[nH]c2ccccc12,-14%
15,COc1ccccc1OCCCC(=O)Nc1ccc2c(c1)OCCO2,20.5%
16,CC(=O)Nc1ccccc1NC(=O)c1cc(C)cc(C)c1,-6.09%
17,CC(=O)NCCC(=O)Nc1nc(C)c(Cc2ccc3c(c2)OCO3)s1,13.3%
18,CSc1ccc(C#N)cc1NC(=O)c1cccc(Cl)c1,-14.6%
19,COc1ccc(C(=O)NC2CCN(C(=O)Nc3ccc(F)cc3)CC2)cc1,-7.18%
20,CCOc1ccc(-n2c(SCC(=O)OC)nc3sc4c(c3c2=O)CCN(C)C4)cc1,11.7%
21,COc1ccccc1CNS(=O)(=O)c1c(C)[nH]c(C)c1C(=O)N1CCCCC1,2.2%

row,SMILES,inhibition
1,O=C(C(=O)N1CCc2ccccc2C1)N1CCc2ccccc2C1,8.23%
2,COc1ccc(C2=Nn3c(nnc3-c3ccccc3O)SC2)cc1,42.8% (active)
3,CN(C)c1ccc(S(=O)(=O)NCC(=O)NCC2CCCCC2)cc1[N+](=O)[O-],3.92%
4,CCOC(=O)C1(CCOc2ccccc2)CCN(Cc2ccc(C#CCCO)cc2)CC1,-10.3%
5,Cc1ccc(OCC(=O)NCCCNC(=O)c2ccco2)cc1C,-2.33%
6,NS(=O)(=O)c1ccc(NC(=S)N2CCCC2)cc1,-27.4%
7,Cc1cccc(N(C)C(=O)CN2C(=O)COc3ccc(S(=O)(=O)N4CCCCCC4)cc32)c1,4.44%
8,O=S(=O)(Nc1ccc2nc(-c3ccco3)[nH]c2c1)c1ccccc1,70.6% (active)
9,O=C1CCCC(O)=C1N=Nc1ccc(S(=O)(=O)N2CCOCC2)cc1,22.3%
10,COc1ccc(Cc2nc3ccc(C(=O)N4CCC(N(C)C)C4)cc3o2)cc1 (stereo unspecified),5%
11,COc1cccc(CNC(=O)c2nnn(CC(=O)Nc3cc(C)ccc3C)c2N)c1,-3.78%
12,CCOC(=O)CSc1nc2ccc(C)cc2[nH]1,46.5%
13,O=C(NCCCn1ccnc1)c1cc2c(s1)CCCC2,-5.02%
14,O=C(Nc1cccc2cccnc12)c1cccc(N2C(=O)CCC2=O)c1,30.9%
15,Cc1c(NC(=O)c2cccnc2)c(=O)n(-c2ccccc2)n1C,12.2%
16,Cc1cc2oc(=O)cc(CN(C)Cc3ccc(OC(F)F)cc3)c2cc1Cl,17.5%
17,O=C(CCNS(=O)(=O)c1cccs1)N1CCN(c2ccc(F)cc2)CC1,-7.67%
18,CC(C)NC(=O)c1ccc(Cl)cc1Cl,8.65%
19,COc1cc([N+](=O)[O-])cc([N+](=O)[O-])c1NC(=O)N1CCOCC1,-11.6%
20,COc1ccc(CCNC(=O)CSCc2ccc(Br)cc2)cc1OC,-18.8%
21,c1ccc(-c2noc(-c3cccs3)n2)nc1,15%

row,SMILES,inhibition
1,COc1ccc(-c2cn3ccc(C)cc3n2)cc1,-17.1%
2,COc1ccc(/C=N/NC(=O)c2cccc(C(F)(F)F)c2)cc1,17.5%
3,CC(=O)c1ccc(NC(=O)c2cc(-c3cccs3)on2)cc1,35.3%
4,CC(C)(C)OC(=O)N/N=C/c1ccc(C(=O)O)cc1,51.6% (active)
5,Cc1cc(C)cc(C(=O)NC(CC(N)=O)c2ccc(N3CCC(N4CCCCC4)CC3)c([N+](=O)[O-])c2)c1 (stereo unspecified),-3.41%
6,Cc1cc(/C=C2/SC(=O)N(CC(=O)N3CCCC3)C2=O)c(C)n1C,-6.33%
7,COc1ccc(/C(N)=N/OC(=O)Cc2ccccc2)cc1,90% (active)
8,CCN(CC)c1ccc(C(=O)OCC(=O)c2ccco2)cc1,46.8%
9,Cc1ccc(NC(=O)CCN2C(=O)c3ccccc3C2=O)cc1C,7.31%
10,COc1cccc(CNS(=O)(=O)c2ccc3c(c2)CC(C)N3C(C)=O)c1 (stereo unspecified),-5.4%
11,CC1C/C(=N/NC(=O)c2cccs2)CC(C)(C)C1 (stereo unspecified),84.1% (active)
12,CC(NC(=O)c1ccco1)c1ccc2c(c1)OCO2 (stereo unspecified),-15.1%
13,CCCCCCOC(=O)NCC(O)c1ccccc1 (stereo unspecified),85.6% (active)
14,Cc1ccc(NC(=O)C2CCCN2C(=O)OCc2ccccc2)cc1C (stereo unspecified),-4.8%
15,CC(C)[C@@H]1COC(c2cccc(C3=N[C@H](C(C)C)CO3)c2)=N1,46.5% (active)
16,Cn1c(-c2ccc(F)cc2)cnc1SCC(=O)NNC(=O)Cc1ccccc1,18.3%
17,Cc1ccc2cc(C)c(N3CCN(c4ccc(F)cc4)CC3)nc2c1,27.6%
18,CCOc1c(Cl)cc(/C=N/O)cc1OC,59.8%
19,COc1ccccc1OCc1nc2ccccc2s1,63.5% (active)
